Source: PubChem BioAssay AID504332 (National Center for Advancing Translational Sciences (NCATS), 2011)
Out of some 350,000 compounds screened, about 31,000 (8.9%) were called active. Inconclusive results (about 15%) are left out. The call rests on the fitted dose curve; in most records, active means well fitted inhibition curve with a large enough effect; inconclusive means small, poorly fitted or top-dose-only effect; inactive means no such curve, though single readings can be large or run the other way. The entries come from a sample that favours actives as a whole.

Molecular target: Histone-lysine N-methyltransferase EHMT2 (Homo sapiens) (UniProt Q96KQ7)
Sequence (Q96KQ7 913-1193 limits assumed): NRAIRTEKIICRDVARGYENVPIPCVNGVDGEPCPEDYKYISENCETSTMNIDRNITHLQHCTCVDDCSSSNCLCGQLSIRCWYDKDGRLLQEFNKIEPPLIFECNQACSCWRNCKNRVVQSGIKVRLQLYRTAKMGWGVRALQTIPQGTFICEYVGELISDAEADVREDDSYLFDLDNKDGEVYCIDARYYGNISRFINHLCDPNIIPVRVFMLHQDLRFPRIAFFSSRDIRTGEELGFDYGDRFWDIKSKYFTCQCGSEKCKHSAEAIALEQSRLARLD
Assay: qHTS Assay for Inhibitors of Histone Lysine Methyltransferase G9a; further: nearly all actives have a fitted effect of over 75% in size
Settings: G9a H3K9 monomethylation, AlphaScreen, 2 h; series mostly up to 59 µM; activity, negative = inhibition: at the top concentration
Description: Methylated lysines, on the N-terminal tails of histone proteins serve as epigenetic markers to recruit factors that can then modify local chromatin structure to lead to functional consequences. G9a and other members of the SUV39 family of the SET domain-containing superfamily of histone lysine methyltransferases (HMT) have been identified to specifically methylate Lys9 of histone H3 (H3K9). G9a catalyzes the mono- and di-methylation of H3K9 in mammalian euchromatic regions, where the resulting H3K9me2 is indicative of transcriptional repression. […] The inhibition of G9a will result in transcriptional activation and work synergistically with DNA methyltransferase and histone deacetylase inhibitors, to kill cancer cells. This qHTS assay for identification of G9a inhibitors is a chemiluminescence based AlphaScreen (PerkinElmer). Methylation of biotinylated-histone peptide is measured through specific antibody-based detection, in conjunction with streptavidin-coated donor and anti-IgG antibody-coated acceptor beads. The method is particularly well suited for detection of inhibitors acting by the desired histone peptide competitive mechanism and is applicable to testing other HMTs. Although AlphaScreen has significant advantages with its utility in a variety of epigenetic target assays, the primary screening data provided in this deposition should be used with caution due to the prevalence of screening artifacts. An AlphaScreen counterscreen is highly recommended to be run against any putative actives to eliminate non specific artifacts. Alternatively, one can use other AlphaScreen assays in PubChem to filter out promiscuous hits. Quinn et al. A chemiluminescence-based method for identification of histone lysine methyltransferase inhibitors. Mol Biosyst 6(5): 782-8. 2010. PMID: 20567762 [2] Baell,Holloway. New substructure filters for removal of pan assay interference compounds (PAINS) from screening libraries and for their exclusion in bioassays. J Med Chem. 53(7):2719-40. 2010. PMID: 20131845 NIH Molecular Libraries Probe Production Network [MLPCN] NIH Chemical Genomics Center [NCGC] Structural Genomics Consortium (SGC) NIH Grant: 5U54 MH084681-02
To each well of a 1,536w plate, 2ul of HMT enzyme (final 20nM) were added, using a nanoliter dispenser. The G9a- and GLP-inhibitor BIX-01294 (CID: 25150857) are used as an intraplate control, with a 16-point titration in duplicate. A Kalypsys pin-tool transferred 23nl of library compound solution in DMSO to each well. Following a 15 min incubation of enzyme with compounds at room temperature, 1ul mixture of b-H3K9 peptide substrate (final 500nM) and SAM cofactor (final 20uM) were added. Reactions were allowed to proceed at room temperature for 2 hours. Methylated b-H3K9 peptide product was detected with 0.5 ug/mL rabbit polyclonal anti-monomethyl histone H3K9 antibody (Abcam Inc., Cambridge, MA) and 20 ug/mL each streptavidin-coated donor and anti-rabbit IgG acceptor AlphaScreen beads. Antibody and beads were added in a 1ul dispense, for a final volume of 4ul, and plates were incubated, protected from the light, for 10 min at room temperature. Microplates were then read on an EnVision multilabel plate reader using the 1,536 plate HTS AlphaScreen aperture (excitation time 80 ms, measurement time 240 ms).
On the % scale 0 is the no-effect control and ±100 the full control effect; potency means the concentration at half of the fitted maximal effect.

activity, negative = inhibition, inactive:
CCCCN(CCCC)CCCNC(=O)CN1C(=O)COc2ccc(S(=O)(=O)N3CCC(C)CC3)cc21 56.2% [at 102 µM]
N#CCCN1CCN(S(=O)(=O)c2ccc(S(=O)(=O)N3CCCC3)cc2)CC1 1.44%
Cc1cc(C)n2nc(C(=O)N3CCN(Cc4ccc5c(c4)OCO5)CC3)nc2n1 -7.72% [at 102 µM]
COc1ccc(CN(C)C(=O)CC(c2ccccc2)c2ccccc2)cc1 15.5%
COc1ccc(S(=O)(=O)N2CCOCC2)cc1NC(=O)CC1CC2CCC1C2 (stereo not given) 1.4% [at 2.33 µM]
COc1cc(CCC(=O)N2CCN(c3ccccc3Cl)CC2)cc(OC)c1OC -9.07% [at 102 µM]
COc1ccccc1CNS(=O)(=O)c1ccc(C)cc1 8.26%
O=C(COC(=O)C1(c2ccc(F)cc2)CCCC1)N1CCNC1=O 19.8% [at 12.7 µM]
Cc1occc1C(=O)NC1CCCN(Cc2ccc(CC(C)C)cc2)C1 (stereo not given) 0.764% [at 102 µM]
Cc1ccccc1NC(=O)Cn1c(=O)n(Cc2ccco2)c(=O)c2ccc(C(=O)NC3CCCC3)cc21 -0.813%
CCOC(=O)c1c(C)[nH]c(CCC(=O)NCCCN2CCN(c3cccc(Cl)c3)CC2)c1C 1.4%
Cc1cccc(C(=O)NC(=S)N(C)C2CCCCC2)c1 -7.56% [at 102 µM]
CC(=O)N1CCCc2cc(S(=O)(=O)N3CCC(C(=O)NCc4ccc(F)cc4)CC3)ccc21 22.6%
O=C(NC1CCCCCC1)C1CCN(C(=O)c2ccc(Cl)cc2)CC1 6.11% [at 12.7 µM]
COc1cc(NS(=O)(=O)c2ccc(NC(C)=O)cc2)cc(OC)c1 -9.27%
O=C1[C@H]2[C@@H](c3ccc(Cl)cc3)N3C(=O)N(c4cccc(F)c4)C(=O)[C@@]3(Cc3ccccc3)[C@H]2C(=O)N1C1CCCCC1 -8.78% [at 2.33 µM]
O=C(Nc1nc(-c2ccc(-c3ccccc3)cc2)cs1)c1cnccn1 23.9%
CCC(c1nnnn1Cc1ccccc1)N(Cc1cc2cc(OC)ccc2[nH]c1=O)CC1CCCO1 (stereo not given) -31.1% [at 12.7 µM]
Cc1cc(C)c(NC(=O)Cn2c(SCC(=O)NCc3ccccc3)nc3ccccc32)c(C)c1 4.9%
O=C(COC(=O)CNC(=O)C1CCCCC1)NCc1ccccc1 3.72% [at 12.7 µM]
COc1ccc(N2C(=O)C3CCCN3C2c2cccs2)cc1 (stereo not given) 14.2% [at 102 µM]
Cc1cccnc1CC(C)NC(=O)c1cc(COc2cncc(Cl)c2)on1 (stereo not given) 49.6% [at 102 µM]
COc1ccc(Cl)cc1NC(=O)c1oc(C)nc1C 10.9% [at 12.7 µM]
COc1ccc(S(=O)(=O)N2CCOCC2)cc1NC(=O)CSc1cc(C)ccc1C 3.19% [at 0.501 µM]
O=C(Nc1ccc(-c2nc3cc(NC(=O)c4ccccc4Cl)ccc3o2)cc1)c1ccccc1Cl 1.33%
O=C(COC(=O)c1ncc(Cl)c(Cl)c1Cl)NC1CCS(=O)(=O)C1 (stereo not given) 3.15% [at 12.7 µM]
CCOC(=O)C(C)n1cnc2c(nnn2-c2cccc(OC)c2)c1=O (stereo not given) 24% [at 102 µM]
CCOc1ccccc1NC(=O)CCn1cnnn1 -19.1%
CCCn1nc(C(=O)OCc2nc(N)nc(Nc3ccccc3C)n2)c2ccccc2c1=O -4.37% [at 12.7 µM]
CCC1CCC2(CC1)NC(=O)N(CC(=O)Nc1ccc(OC)cc1)C2=O (stereo not given) 7.81% [at 0.501 µM]
O=C(NCCc1ccc(Cl)cc1)c1ccc2c(c1)N(Cc1ccc(F)cc1)C(=O)CS2 4.55%
Cc1ccc(C(=O)N2c3ncnn3C3(CCCCC3)[C@@H]3CCCC[C@@H]32)cc1 -3.48%
COc1ccc(C(=O)Nc2ccccc2C(=O)NCc2ccco2)cc1 20.2% [at 102 µM]
C=CCc1cccc(/C=N/NC(=O)COc2ccc(-n3cnnn3)cc2)c1O -11.3% [at 102 µM]
OCC[C@H]1C[C@H](O)[C@@H](O)[C@]2(Cc3ccccc3CO2)O1 12.3% [at 2.33 µM]
Cc1cc(C(=O)OC(C)C(=O)Nc2cccc(S(=O)(=O)N3CCOCC3)c2)c(C)o1 (stereo not given) -16.9% [at 102 µM]
C/C(=N/OC(=O)c1ccc(Br)cc1)c1ccc(C)cc1 20.4% [at 102 µM]
CCOC(=O)N1CCN(Cc2nc3cc(NC(C)=O)ccc3n2C)CC1 18.2% [at 102 µM]

Potency, active:
CN1CN(C)c2ccc([N+](=O)[O-])c3cccc1c23 50.1 µM
O=C(Nc1nnc(-c2ccccc2)o1)c1cc(-c2cccs2)nc2ccccc12 39.8 µM
CN(CC(=O)Nc1ccccc1C(F)(F)F)C(=O)Cc1ccccc1F 50.1 µM
O=S(=O)(Nc1ccc2nc(N3CCOCC3)sc2c1)c1ccccc1 50.1 µM
COc1ccc(OCC(=O)NNC(=O)c2ccc(-c3ccccc3)cc2)cc1 79.4 µM
Cc1nc2ccc(NC(=S)N3CCC(C)CC3)cc2nc1C 44.7 µM
Cc1nc2nc3c(cn2n1)C(=O)CC(c1ccccc1)C3 (stereo not given) 56.2 µM
C[N+]1(CC(O)COc2ccccc2)CCN(C(=O)c2ccc([N+](=O)[O-])cc2)CC1 (stereo not given) 6.31 µM
C=CCn1c(SCc2ccccc2)nc2c1c(=O)[nH]c(=O)n2C 31.6 µM
CCOc1ccccc1C(=O)NCc1ccco1 44.7 µM
CCCCn1c(N)c(N(CC(C)C)C(=O)C2CSC3(C)CCC(=O)N23)c(=O)[nH]c1=O (stereo not given) 50.1 µM
O=C(O)C(c1ccccc1)N1C(=O)/C(=C\c2ccc(-c3cccc(Cl)c3)o2)SC1=S (stereo not given) 39.8 µM
